The results in this text go back to publication PMC11006913.

What all share (assay): PBM; 200 nM protein, PBS
Common to all, as to conditions: dsDNA, one strand shown

The target in experiment [1] is HOXA4 (Homo sapiens, UniProt Q00056 201-287, W262R).
Experiment [2] concerns the target HOXB6 (Homo sapiens, UniProt P17509 132-218, K202E).
Experiment [3] addresses HOXA4 (Homo sapiens, UniProt Q00056 201-287, R217L).
Experiment [4] addresses MSX2 (Homo sapiens, UniProt P35548 130-214, R199I).
The target of experiment [5] is HOXA4 (Homo sapiens, UniProt Q00056 201-287).
For experiment [6], the target named is MSX2 (Homo sapiens, UniProt P35548 130-214).
Experiment [7] has as its target MSX2 (Homo sapiens, UniProt P35548 130-214, F161Y).
For experiment [8], the target named is HOXA4 (Homo sapiens, UniProt Q00056 201-287, W262F).
Experiment [9] addresses HOXB6 (Homo sapiens, UniProt P17509 132-218).
Experiment [10] deals with HOXC10 (Homo sapiens, UniProt Q9NYD6 254-340).
In experiment [11] the target is HOXC10 (Homo sapiens, UniProt Q9NYD6 254-340, K271E).
Experiment [12] concerns the target VAX1 (Homo sapiens, UniProt Q5SQQ9 86-172).
Experiment [13] has as its target VAX1 (Homo sapiens, UniProt Q5SQQ9 86-172, T142I).
Experiment [14] has as its target VAX1 (Homo sapiens, UniProt Q5SQQ9 86-172, K157R).
Experiment [15] addresses PRRX1 (Homo sapiens, UniProt P54821 80-166, F113S).
In experiment [16] the target is PRRX1 (Homo sapiens, UniProt P54821 80-166).
The target of experiment [17] is T1, SIX6 (Homo sapiens, UniProt O95475 114-200, L167I).
T1 sequence: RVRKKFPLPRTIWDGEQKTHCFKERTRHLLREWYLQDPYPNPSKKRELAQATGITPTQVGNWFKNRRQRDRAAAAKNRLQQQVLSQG

For experiment [18], the target named is T2, SIX6 (Homo sapiens, UniProt O95475 114-200).
T2 sequence: T1 sequence with I54L

Experiment [19] has as its target T3, SIX6 (Homo sapiens, UniProt O95475 114-200, L167V).
T3 sequence: T1 sequence with I54V

In experiment [20] the target is T4, SIX6 (Homo sapiens, UniProt O95475 114-200, T165I).
T4 sequence: T1 sequence with T52I, I54L

The target of experiment [21] is ALX3 (Homo sapiens, UniProt O95076 139-225, N203Q).
Experiment [22] has as its target ALX3 (Homo sapiens, UniProt O95076 139-225).
Experiment [23] concerns the target PROP1 (Homo sapiens, UniProt O75360 56-141).
In experiment [24] the target is PROP1 (Homo sapiens, UniProt O75360 56-141, R99H).
Experiment [25] concerns the target ALX3 (Homo sapiens, UniProt O95076 139-225, L168Q).
Experiment [26] has as its target ALX3 (Homo sapiens, UniProt O95076 139-225, L168V).
Experiment [27] addresses PROP1 (Homo sapiens, UniProt O75360 56-141, F88S).
The target in experiment [28] is ALX3 (Homo sapiens, UniProt O95076 139-225, N203S).
The target of a further experiment is PITX2 (Homo sapiens, UniProt Q99697 72-157).
Experiment [29] deals with HOXD13 (Homo sapiens, UniProt P35453 263-343, T313R).
In experiment [30] the target is HOXD13 (Homo sapiens, UniProt P35453 263-343).
The target in experiment [31] is HOXD13 (Homo sapiens, UniProt P35453 263-343, T313A).
Experiment [32] concerns the target T5, NKX2-6 (Homo sapiens, UniProt A6NCS4 118-204).
T5 sequence: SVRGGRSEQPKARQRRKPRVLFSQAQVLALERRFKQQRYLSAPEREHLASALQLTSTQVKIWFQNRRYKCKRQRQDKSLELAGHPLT

In experiment [33] the target is T6, NKX2-6 (Homo sapiens, UniProt A6NCS4 118-204, F151L).
T6 sequence: T5 sequence with F34L

Numbering of substitutions follows the chain as printed.

HOXA4 (Homo sapiens, UniProt Q00056 201-287), sequence (Q00056 201-287): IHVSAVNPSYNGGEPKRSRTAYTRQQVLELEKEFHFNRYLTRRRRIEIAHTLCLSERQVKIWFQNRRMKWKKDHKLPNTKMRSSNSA
HOXA4 (Homo sapiens, UniProt Q00056 201-287, R217L), sequence (Q00056 201-287 R217L): as the sequence (Q00056 201-287) above, with R17L counted along it
HOXA4 (Homo sapiens, UniProt Q00056 201-287, W262R), sequence (Q00056 201-287 W262R): as the sequence (Q00056 201-287) above, with W62R counted along it
HOXA4 (Homo sapiens, UniProt Q00056 201-287, W262F), sequence (Q00056 201-287 W262F): as the sequence (Q00056 201-287) above, with W62F counted along it
HOXB6 (Homo sapiens, UniProt P17509 132-218), sequence (P17509 132-218): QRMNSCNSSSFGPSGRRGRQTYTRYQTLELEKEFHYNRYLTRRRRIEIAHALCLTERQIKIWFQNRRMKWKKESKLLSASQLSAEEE
MSX2 (Homo sapiens, UniProt P35548 130-214), sequence (P35548 130-214): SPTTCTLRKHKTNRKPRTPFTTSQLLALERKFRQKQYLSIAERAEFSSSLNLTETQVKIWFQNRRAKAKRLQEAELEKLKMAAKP
MSX2 (Homo sapiens, UniProt P35548 130-214, F161Y), sequence (P35548 130-214 F161Y): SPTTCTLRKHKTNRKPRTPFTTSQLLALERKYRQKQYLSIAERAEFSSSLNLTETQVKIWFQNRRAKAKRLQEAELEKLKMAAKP
HOXB6 (Homo sapiens, UniProt P17509 132-218, K202E), sequence (P17509 132-218 K202E): as the sequence (P17509 132-218) above, with K71E counted along it
MSX2 (Homo sapiens, UniProt P35548 130-214, R199I), sequence (P35548 130-214 R199I): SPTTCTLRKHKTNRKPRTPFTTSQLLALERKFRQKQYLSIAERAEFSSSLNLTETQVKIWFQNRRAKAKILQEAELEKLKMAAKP
PROP1 (Homo sapiens, UniProt O75360 56-141, R99H), sequence (O75360 56-141 R99H): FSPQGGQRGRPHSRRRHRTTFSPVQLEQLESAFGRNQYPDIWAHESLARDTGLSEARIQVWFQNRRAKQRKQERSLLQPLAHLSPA
HOXD13 (Homo sapiens, UniProt P35453 263-343, T313R), sequence (P35453 263-343 T313R): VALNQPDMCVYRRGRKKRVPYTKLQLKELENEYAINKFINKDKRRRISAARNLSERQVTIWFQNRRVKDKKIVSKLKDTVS
PRRX1 (Homo sapiens, UniProt P54821 80-166), sequence (P54821 80-166): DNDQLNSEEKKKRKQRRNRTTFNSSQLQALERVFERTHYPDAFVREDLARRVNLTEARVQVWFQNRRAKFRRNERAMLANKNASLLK
PROP1 (Homo sapiens, UniProt O75360 56-141), sequence (O75360 56-141): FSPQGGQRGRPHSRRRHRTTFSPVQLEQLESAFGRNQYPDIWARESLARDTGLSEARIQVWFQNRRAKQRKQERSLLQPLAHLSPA
HOXC10 (Homo sapiens, UniProt Q9NYD6 254-340, K271E), sequence (Q9NYD6 254-340 K271E): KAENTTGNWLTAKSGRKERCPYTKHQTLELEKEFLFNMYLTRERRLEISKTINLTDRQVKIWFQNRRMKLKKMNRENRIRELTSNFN
VAX1 (Homo sapiens, UniProt Q5SQQ9 86-172, T142I), sequence (Q5SQQ9 86-172 T142I): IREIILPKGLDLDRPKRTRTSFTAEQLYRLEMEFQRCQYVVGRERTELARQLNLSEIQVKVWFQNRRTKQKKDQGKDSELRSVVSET
ALX3 (Homo sapiens, UniProt O95076 139-225, N203S), sequence (O95076 139-225 N203S): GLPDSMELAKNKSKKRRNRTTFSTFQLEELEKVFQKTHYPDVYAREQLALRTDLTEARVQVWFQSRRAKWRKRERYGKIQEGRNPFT
HOXD13 (Homo sapiens, UniProt P35453 263-343), sequence (P35453 263-343): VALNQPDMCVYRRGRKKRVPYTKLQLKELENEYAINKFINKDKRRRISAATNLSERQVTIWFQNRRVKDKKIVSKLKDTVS
HOXD13 (Homo sapiens, UniProt P35453 263-343, T313A), sequence (P35453 263-343 T313A): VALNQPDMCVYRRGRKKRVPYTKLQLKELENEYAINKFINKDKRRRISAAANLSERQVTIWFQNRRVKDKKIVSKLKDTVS
ALX3 (Homo sapiens, UniProt O95076 139-225), sequence (O95076 139-225): as the sequence (O95076 139-225 N203S) above, with S65N counted along it
PROP1 (Homo sapiens, UniProt O75360 56-141, F88S), sequence (O75360 56-141 F88S): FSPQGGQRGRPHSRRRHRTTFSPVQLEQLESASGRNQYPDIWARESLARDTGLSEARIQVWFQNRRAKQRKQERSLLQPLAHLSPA
ALX3 (Homo sapiens, UniProt O95076 139-225, L168V), sequence (O95076 139-225 L168V): as the sequence (O95076 139-225 N203S) above, with L30V, S65N counted along it
PRRX1 (Homo sapiens, UniProt P54821 80-166, F113S), sequence (P54821 80-166 F113S): as the sequence (P54821 80-166) above, with F34S counted along it
HOXC10 (Homo sapiens, UniProt Q9NYD6 254-340), sequence (Q9NYD6 254-340): as the sequence (Q9NYD6 254-340 K271E) above, with E18K counted along it
ALX3 (Homo sapiens, UniProt O95076 139-225, N203Q), sequence (O95076 139-225 N203Q): as the sequence (O95076 139-225 N203S) above, with S65Q counted along it
ALX3 (Homo sapiens, UniProt O95076 139-225, L168Q), sequence (O95076 139-225 L168Q): as the sequence (O95076 139-225 N203S) above, with L30Q, S65N counted along it
VAX1 (Homo sapiens, UniProt Q5SQQ9 86-172), sequence (Q5SQQ9 86-172): as the sequence (Q5SQQ9 86-172 T142I) above, with I57T counted along it
VAX1 (Homo sapiens, UniProt Q5SQQ9 86-172, K157R), sequence (Q5SQQ9 86-172 K157R): as the sequence (Q5SQQ9 86-172 T142I) above, with I57T, K72R counted along it

GCCCGGAC: the binding signal in the experiment with HOXA4 [1] was 9.85 upbm affinity estimate (log intensity, higher = more binding, comparable within an allelic series); in the experiment with HOXB6 [2] it was 9.01 upbm affinity estimate (log intensity, higher = more binding, comparable within an allelic series); in the experiment with HOXA4 [3], 9.75 upbm affinity estimate (log intensity, higher = more binding, comparable within an allelic series); in the experiment with MSX2 [4], 9.48 upbm affinity estimate (log intensity, higher = more binding, comparable within an allelic series); in the experiment with HOXA4 [5], 9.68 upbm affinity estimate (log intensity, higher = more binding, comparable within an allelic series); in the experiment with MSX2 [6] it was 9.46 upbm affinity estimate (log intensity, higher = more binding, comparable within an allelic series). Further, the binding signal is 9.5 upbm affinity estimate (log intensity, higher = more binding, comparable within an allelic series) with MSX2 [7]; 9.88 upbm affinity estimate (log intensity, higher = more binding, comparable within an allelic series) with HOXA4 [8]; 8.94 upbm affinity estimate (log intensity, higher = more binding, comparable within an allelic series) in the experiment with HOXB6 [9].

Consider CGCGCGCG, for which the binding signal in the experiment with HOXA4 [1] is 9.91 upbm affinity estimate (log intensity, higher = more binding, comparable within an allelic series); with HOXC10 [10] it was 10.1 upbm affinity estimate (log intensity, higher = more binding, comparable within an allelic series); with HOXA4 [3], 9.88 upbm affinity estimate (log intensity, higher = more binding, comparable within an allelic series); in the experiment with MSX2 [4], 9.61 upbm affinity estimate (log intensity, higher = more binding, comparable within an allelic series); with HOXA4 [5], 9.94 upbm affinity estimate (log intensity, higher = more binding, comparable within an allelic series); with HOXC10 [11], 10 upbm affinity estimate (log intensity, higher = more binding, comparable within an allelic series). The binding signal with MSX2 [6] is 9.53 upbm affinity estimate (log intensity, higher = more binding, comparable within an allelic series); in the experiment with VAX1 [12], 7.34 upbm affinity estimate (log intensity, higher = more binding, comparable within an allelic series); with MSX2 [7], 9.52 upbm affinity estimate (log intensity, higher = more binding, comparable within an allelic series); in the experiment with VAX1 [13], 7.38 upbm affinity estimate (log intensity, higher = more binding, comparable within an allelic series); in the experiment with HOXA4 [8] it was 10.1 upbm affinity estimate (log intensity, higher = more binding, comparable within an allelic series); in the experiment with VAX1 [14], 7.37 upbm affinity estimate (log intensity, higher = more binding, comparable within an allelic series).

Take GGGGGAAC: the binding signal was 9.66 upbm affinity estimate (log intensity, higher = more binding, comparable within an allelic series) with HOXA4 [1]; 9.45 upbm affinity estimate (log intensity, higher = more binding, comparable within an allelic series) with PRRX1 [15]; 9.7 upbm affinity estimate (log intensity, higher = more binding, comparable within an allelic series) with HOXA4 [3]; 9.72 upbm affinity estimate (log intensity, higher = more binding, comparable within an allelic series) with HOXA4 [5]; 9.64 upbm affinity estimate (log intensity, higher = more binding, comparable within an allelic series) with HOXA4 [8]; 9.62 upbm affinity estimate (log intensity, higher = more binding, comparable within an allelic series) with PRRX1 [16].

Regarding ATACTAAC, the binding signal in the experiment with SIX6 [17] was 10.1 upbm affinity estimate (log intensity, higher = more binding, comparable within an allelic series); in the experiment with SIX6 [18], 10.1 upbm affinity estimate (log intensity, higher = more binding, comparable within an allelic series).

Regarding AGATGATA, the binding signal with SIX6 [17] was 11.1 upbm affinity estimate (log intensity, higher = more binding, comparable within an allelic series); with SIX6 [19] it was 10.9 upbm affinity estimate (log intensity, higher = more binding, comparable within an allelic series); with SIX6 [20], 10.9 upbm affinity estimate (log intensity, higher = more binding, comparable within an allelic series).

Take CCCAGACC: the binding signal with HOXA4 [1] is 9.9 upbm affinity estimate (log intensity, higher = more binding, comparable within an allelic series); with HOXA4 [3], 9.76 upbm affinity estimate (log intensity, higher = more binding, comparable within an allelic series); in the experiment with ALX3 [21], 7.81 upbm affinity estimate (log intensity, higher = more binding, comparable within an allelic series); in the experiment with HOXA4 [5], 9.51 upbm affinity estimate (log intensity, higher = more binding, comparable within an allelic series); with ALX3 [22], 7.71 upbm affinity estimate (log intensity, higher = more binding, comparable within an allelic series); in the experiment with PROP1 [23], 6.45 upbm affinity estimate (log intensity, higher = more binding, comparable within an allelic series). Also, the binding signal with PROP1 [24] is 6.71 upbm affinity estimate (log intensity, higher = more binding, comparable within an allelic series); in the experiment with ALX3 [25] it was 7.78 upbm affinity estimate (log intensity, higher = more binding, comparable within an allelic series); with ALX3 [26] it was 7.7 upbm affinity estimate (log intensity, higher = more binding, comparable within an allelic series); with PROP1 [27] it was 6.48 upbm affinity estimate (log intensity, higher = more binding, comparable within an allelic series); with HOXA4 [8], 9.84 upbm affinity estimate (log intensity, higher = more binding, comparable within an allelic series); with ALX3 [28] it was 7.84 upbm affinity estimate (log intensity, higher = more binding, comparable within an allelic series).

In the case of GCGGTCAC, the binding signal with HOXA4 [1] is 9.83 upbm affinity estimate (log intensity, higher = more binding, comparable within an allelic series); with HOXA4 [3], 9.77 upbm affinity estimate (log intensity, higher = more binding, comparable within an allelic series); with PITX2 it was 7.97 upbm affinity estimate (log intensity, higher = more binding, comparable within an allelic series); with HOXA4 [5], 9.75 upbm affinity estimate (log intensity, higher = more binding, comparable within an allelic series); with HOXA4 [8], 9.9 upbm affinity estimate (log intensity, higher = more binding, comparable within an allelic series).

As to AGGCTGGG, the binding signal in the experiment with HOXA4 [1] was 9.88 upbm affinity estimate (log intensity, higher = more binding, comparable within an allelic series); in the experiment with HOXA4 [3] it was 9.85 upbm affinity estimate (log intensity, higher = more binding, comparable within an allelic series); in the experiment with HOXD13 [29], 9.56 upbm affinity estimate (log intensity, higher = more binding, comparable within an allelic series); with HOXD13 [30] it was 9.59 upbm affinity estimate (log intensity, higher = more binding, comparable within an allelic series); with HOXA4 [5] it was 9.82 upbm affinity estimate (log intensity, higher = more binding, comparable within an allelic series); with HOXD13 [31], 9.67 upbm affinity estimate (log intensity, higher = more binding, comparable within an allelic series). For the same sequence, the binding signal with HOXA4 [8] was 9.84 upbm affinity estimate (log intensity, higher = more binding, comparable within an allelic series).

Regarding CAGACCTC, the binding signal was 9.86 upbm affinity estimate (log intensity, higher = more binding, comparable within an allelic series) with HOXA4 [1]; 9.83 upbm affinity estimate (log intensity, higher = more binding, comparable within an allelic series) in the experiment with HOXA4 [3]; 9.81 upbm affinity estimate (log intensity, higher = more binding, comparable within an allelic series) with HOXA4 [5]; 9.9 upbm affinity estimate (log intensity, higher = more binding, comparable within an allelic series) with HOXA4 [8].

Turning to CCCGTGTC, the binding signal is 9.85 upbm affinity estimate (log intensity, higher = more binding, comparable within an allelic series) with HOXA4 [1]; 9.73 upbm affinity estimate (log intensity, higher = more binding, comparable within an allelic series) in the experiment with HOXA4 [3]; 9.5 upbm affinity estimate (log intensity, higher = more binding, comparable within an allelic series) with NKX2-6 [32]; 9.62 upbm affinity estimate (log intensity, higher = more binding, comparable within an allelic series) with HOXA4 [5]; 9.22 upbm affinity estimate (log intensity, higher = more binding, comparable within an allelic series) with NKX2-6 [33]; 9.79 upbm affinity estimate (log intensity, higher = more binding, comparable within an allelic series) with HOXA4 [8].

In the case of CATTAACG, the binding signal with HOXA4 [1] is 10.6 upbm affinity estimate (log intensity, higher = more binding, comparable within an allelic series); with HOXB6 [2] it was 9.9 upbm affinity estimate (log intensity, higher = more binding, comparable within an allelic series); with HOXA4 [3], 11.8 upbm affinity estimate (log intensity, higher = more binding, comparable within an allelic series); with HOXA4 [5], 13.6 upbm affinity estimate (log intensity, higher = more binding, comparable within an allelic series); in the experiment with HOXA4 [8], 11.4 upbm affinity estimate (log intensity, higher = more binding, comparable within an allelic series); with HOXB6 [9] it was 11.6 upbm affinity estimate (log intensity, higher = more binding, comparable within an allelic series).
